Here are results for 15 compounds from PubChem BioAssay AID504635 (The Scripps Research Institute Molecular Screening Center, 2011).

Some of the results follow. Values without a mark were called inactive. The source made the active and inactive calls. Rule as the data show it: active = inhibition above about 18%; inactive = the rest.

The test deals with Troponin I, cardiac muscle (Homo sapiens) + Troponin T, cardiac muscle (Homo sapiens) + Troponin C, slow skeletal and cardiac muscles (Homo sapiens) (UniProt P19429+P45379+P63316). The experiment in a line: cardiac RTF calcium sensitivity inhibitors, confirmation, biochemical, fluorescence readout (AID 504635). The conditions noted are these: reconstituted cardiac thin filaments, at 7.15 µM, stronger effect = higher value.
One may read the inhibition as the change of the read-out against control, counted positive when it falls. In the case of `CC1CCCC(NC(=O)COC(=O)[C@@H]2CC(O)CN2S(=O)(=O)c2ccc3c(c2)OCCO3)C1C` (stereo not given in full), the inhibition was -1.77%.

For `C=CCNC(=O)COC(=O)c1ccccc1C(=O)N(C)C1CCCCC1`, the inhibition was 0.72%.

As to `COc1cccc(CNC(=O)C(=O)NCCC2CCCCN2S(=O)(=O)c2ccc(C)cc2)c1` (stereo not given), the inhibition was -4.1%. As for `COC(=O)CCc1sc(Nc2ccc(Br)cc2)nc1-c1ccc(OC)cc1`, the figure is 1.8%; as for `O=C(O)c1cccc(S(=O)(=O)Nc2ccc(O)cc2Sc2nc3ccccc3s2)c1`, -6.09%.

With `COc1cc(OC)cc(C(=O)NCC(=O)OCc2csc(-c3ccccc3)n2)c1`, the inhibition is 2.35%. Then `C/C(=N\NC(=O)C(N)=O)c1ccc2c(c1)OCCO2`, with -2.4%; and `O=c1ccc2c(-c3ccccc3S(=O)(=O)O)c3ccc(O)c(O)c3oc-2c1O`, with 154% (active); and `CCCCn1c(=O)c(C(C)=O)c(O)c2ccccc21`, with -4.91%. As for `Cc1ccc(S(=O)(=O)N(CC(=O)Nc2cccc([N+](=O)[O-])c2)Cc2ccc(Cl)cc2)cc1`, the figure is -1.82%. As for `COc1ccc(NC(=O)CC2COc3ccccc3O2)c(OC)c1` (stereo not given), the figure is -2.46%; as for `Cc1cc(NC(=O)CCC(=O)N(CC(=O)NCC2CCCO2)c2ccccc2)no1` (stereo not given), -4.68%; as for `COC(=O)c1cccc(N(CC(=O)NCC2CCCO2)C(=O)CCC(=O)Nc2cc(C)on2)c1` (stereo not given), -2.6%. Turning to `Cc1cccc(N(C(=O)Cc2cccs2)C(C(=O)NC2CCCC2)c2ccsc2)c1` (stereo not given), the inhibition was -3.11%. Then `Cc1ccc(NC(=O)NC2CCCCC2)cc1S(=O)(=O)N1CCOCC1`, with -0.15%.
